Screens: PubChem, several laboratories
Cav3 T inh: Cav3.2 calcium influx blockers – cell-based, Fluo-4 calcium fluorescence, FDSS, MLSMR library, primary screen; Cav3.2-expressing cells; active compounds read low; B-score at 10 µM; 100,000 tested, 4% active;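 active = single-dose well whose peak fluorescence ratio is a statistical outlier from its plate by either plate-standardised score or position-corrected B-score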
M1 antag: antagonists of rat M1 muscarinic receptor; Muscarinic acetylcholine receptor M1 (Rattus norvegicus), P08482; CHO-M1 cells, Fluo-4 calcium, ACh EC80 antagonist mode; active compounds read low; 64,000 tested, 3.4% active; B-score at 10 µM;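 active = calcium fluorescence response, raw or row-and-column corrected B-score, differing from the plate sample mean either way at a set confidence level, mostly lower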
Target sequence (P08482 whole entry, looked up): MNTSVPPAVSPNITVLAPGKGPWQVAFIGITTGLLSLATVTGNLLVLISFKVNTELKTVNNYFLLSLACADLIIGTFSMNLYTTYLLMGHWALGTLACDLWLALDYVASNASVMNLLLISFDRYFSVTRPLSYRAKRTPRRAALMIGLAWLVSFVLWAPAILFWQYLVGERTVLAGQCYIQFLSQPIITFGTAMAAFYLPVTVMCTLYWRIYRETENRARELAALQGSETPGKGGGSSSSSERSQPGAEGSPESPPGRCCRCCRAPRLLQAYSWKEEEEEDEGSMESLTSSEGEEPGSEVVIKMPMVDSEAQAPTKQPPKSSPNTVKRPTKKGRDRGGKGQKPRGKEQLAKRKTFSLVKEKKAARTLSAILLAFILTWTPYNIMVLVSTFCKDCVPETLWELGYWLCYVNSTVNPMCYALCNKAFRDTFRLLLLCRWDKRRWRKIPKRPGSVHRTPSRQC
M1 ag: M1 muscarinic receptor agonists, primary screen, CHO-M1 cells, Fluo-4 calcium, agonist mode; 64,000 tested, 3% active; AID 626, 2007; Fluo-4 calcium fluorescence; active compounds read high; Muscarinic acetylcholine receptor M1; B-score at 10 µM;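 active = fluorescence rise, raw or as B-score row- and column-corrected plate score, outside the 99.7% band of its plate's samples, either direction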
PLAP act: PLAP enzyme activators, biochemical, luminescence, HTS; purified PLAP enzyme, luminescent substrate read-out; active compounds read high; 96,000 tested, 1.2% active; AID 696, 2007; activation fold at 20 µM; in the data active = activation fold above about 2
M1 antag confirm: rat M1 muscarinic receptor antagonists, confirmation, CHO cells, Fluo-4 calcium, duplicate | shares compounds with M1 antag | ACh EC80 antagonism; active compounds read low | calcium response (max-min fluorescence) at 10 µM | 1,700 tested, 43% active;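 active = calcium response below the same-plate mean of wells given acetylcholine alone at its 80%-effect dose, minus 3 SD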
mGluR4 antag: human mGluR4 response to M1 antagonist hits, M1 allosteric modulator project, cell-based, antagonist mode, secondary assay 1; CHO-mGluR4 calcium flux, Fluo-4 fluorescence, glutamate EC80; active compounds read low; shares compounds with M1 antag; fluorescence response (max-min) at 10 µM; 1,700 tested, 0.9% active;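 active = fluorescence response below the plate's average for near-maximal glutamate wells, less 3 SD of those wells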;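 also: raw unnormalized fluorescence span taken in the window right after glutamate addition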
Hits are given with their value. Shown are actives, neighbours in structure and some others; about 7.6% of the full set was active somewhere.

COC(=O)C(CCCCN1C(=O)C2C3C=CC(C3)C2C1=O)N1C(=O)C2C3C=CC(C3)C2C1=O (stereo not drawn) was read as Cav3 T inh inactive, M1 antag inactive, M1 ag inactive and PLAP act inactive.
`CCOC(=O)c1sc2nc(N3CCOCC3)c3c(c2c1N)CCCC3` gave Cav3 T inh inactive, M1 antag inactive, M1 ag inactive and PLAP act inactive.
COc1cc(S(=O)(=O)NCc2ccccn2)c(OC)cc1Cl was read as Cav3 T inh inactive.
`CC1Cc2ccccc2N1CC(=O)NC(=O)NCc1ccco1` (stereo not drawn) gave Cav3 T inh inactive, M1 antag -4.1, M1 ag inactive, PLAP act inactive, M1 antag confirm inactive and mGluR4 antag inactive.
`CSc1nc(SCC(=O)NCc2ccco2)c2c3c(sc2n1)CN(C)CC3` gave Cav3 T inh inactive, M1 antag inactive and M1 ag inactive.
For COCc1cc(C)nc(SCC(=O)Nc2cccc3cccnc23)c1C#N the results were Cav3 T inh inactive, M1 antag -3.9, M1 ag inactive, PLAP act inactive, M1 antag confirm inactive and mGluR4 antag inactive.
Screening CCOC(=O)c1c(-c2cccs2)csc1NC(=O)CSc1ncn[nH]1 returned Cav3 T inh -4.7, M1 antag -2.7, M1 ag inactive, PLAP act inactive, M1 antag confirm inactive and mGluR4 antag inactive.
`Cc1ccc(C)c(NC(=O)C2C3CCCC2C3c2ccccc2)c1` (stereo not drawn) gave Cav3 T inh inactive and PLAP act inactive.
Screening CC12CN3CC(C)(CN(C1)C3c1ccc(Br)cc1)C2 (stereo not drawn) returned M1 antag -3.7, M1 ag inactive, PLAP act inactive, M1 antag confirm 387 and mGluR4 antag inactive.
O=C(CC(c1ccccc1O)N1CCCCC1)N1CCCCC1 (stereo not drawn) was read as Cav3 T inh inactive, M1 antag -17, M1 ag inactive, PLAP act inactive, M1 antag confirm 84 and mGluR4 antag inactive.
Screening O=S(=O)(c1ccc(Cl)cc1)N1CCC(N2CCCCCC2)CC1 returned Cav3 T inh inactive, M1 antag -4.6, M1 ag inactive, PLAP act inactive, M1 antag confirm inactive and mGluR4 antag inactive.
`O=C(NCC(=O)N(Cc1ccccc1)C(C(=O)NC1CCCCC1)c1ccco1)c1ccco1` (stereo not drawn) gave Cav3 T inh inactive.
CC1(C)CC(=O)C2=C(C1)NC(SCC(=O)Nc1ccccc1)=C(C#N)C21CCCCC1 was read as Cav3 T inh inactive, M1 antag inactive, M1 ag inactive and PLAP act inactive.
Screening CC(N=c1ccccn1C(=O)Nc1ccc(F)cc1)c1ccco1 (stereo not drawn) returned Cav3 T inh inactive, M1 antag inactive, M1 ag inactive and PLAP act inactive.
For COc1ccc(NC(=O)CN(C)S(=O)(=O)c2ccc(Cl)cc2)cc1Cl the results were Cav3 T inh inactive and PLAP act inactive.
For CN1C(=O)c2ccc(N(C)C)cc2C1=O the results were Cav3 T inh inactive, M1 antag inactive and M1 ag inactive.
Screening COc1ccc(C(CNC(=O)c2ccc(S(=O)(=O)N3CCOCC3)cc2)N2CCCCC2)cc1 (stereo not drawn) returned Cav3 T inh inactive, M1 antag -3.2, M1 ag inactive, M1 antag confirm inactive and mGluR4 antag inactive.
CC(C)NC(=O)CC(c1ccccc1)c1cc(Br)ccc1O (stereo not drawn) was read as Cav3 T inh inactive and PLAP act inactive.
COc1ccc(S(=O)(=O)NCc2ccccn2)cc1 was read as Cav3 T inh inactive and PLAP act inactive.
For Cc1ccc(-c2nn3c(C)nnc3c3ccccc23)cc1S(=O)(=O)N(C)CCO the results were Cav3 T inh inactive and PLAP act inactive.
Screening Cc1ccnc(NC(=O)CCC(=O)N(CC(=O)NC2CCCCC2)Cc2ccc3c(c2)OCO3)c1 returned M1 antag inactive, M1 ag inactive and PLAP act inactive.
`CC(=O)CSc1nc2ccccc2s1` gave Cav3 T inh inactive and PLAP act inactive.
For N=c1sccn1CC(=O)NCCc1ccc(Cl)cc1 the results were Cav3 T inh inactive, M1 antag -4.7, M1 ag inactive, PLAP act inactive, M1 antag confirm 408 and mGluR4 antag inactive.
For O=C(c1cc2nc3c(c(C(F)(F)F)n2n1)CCc1ccccc1-3)N1CCN2CCCC2C1 (stereo not drawn) the results were M1 antag -3.1, M1 ag inactive, M1 antag confirm 343 and mGluR4 antag inactive.
COc1ccc(-c2noc(-c3cc(C)cc(C)c3)n2)cc1OC was read as Cav3 T inh inactive, M1 antag -3.1, M1 ag inactive, PLAP act inactive, M1 antag confirm 468 and mGluR4 antag inactive.
CCN(CC)CCOC(=O)C12CC3CC(CC(C3)C1)C2 was read as Cav3 T inh inactive, M1 antag -16, M1 ag inactive, PLAP act inactive, M1 antag confirm 173 and mGluR4 antag inactive.
O=C(Cn1cc(/C=N/O)c2ccccc21)N1CCOCC1 was read as Cav3 T inh inactive, M1 antag -2.2, M1 ag inactive, PLAP act inactive, M1 antag confirm inactive and mGluR4 antag inactive.
Screening CCCCNC(=O)COC(=O)c1cc2c(C)nn(-c3ccccc3)c2s1 returned Cav3 T inh inactive, M1 antag inactive, M1 ag inactive and PLAP act inactive.
Screening CC(C)(O)C#CC#CCN1CCOCC1 returned Cav3 T inh inactive, M1 antag -1.1, M1 ag inactive, PLAP act inactive, M1 antag confirm inactive and mGluR4 antag inactive.
O=C1N[C@@H](Cc2cn(S(=O)(=O)c3ccc([N+](=O)[O-])cc3)c3ccccc23)C(=O)N[C@H]1Cc1ccccc1 was read as Cav3 T inh inactive.
For CCOC(=O)C1CCCN(CC(=O)Nc2c(C(=O)OC)[nH]c3ccccc23)C1 (stereo not drawn) the results were Cav3 T inh inactive, M1 antag -5.8, M1 ag inactive, PLAP act inactive, M1 antag confirm 552 and mGluR4 antag inactive.
For O=C(COC(=O)c1ccccc1Nc1ccc(SC(F)F)cc1)NCc1ccco1 the results were Cav3 T inh inactive and PLAP act inactive.
`Cc1c(Cl)cccc1-n1nnnc1-c1cccs1` gave Cav3 T inh inactive, M1 antag inactive, M1 ag inactive and PLAP act inactive.
Screening COCC(=O)NCc1ccc2c(c1)cc(C)n2C returned M1 antag inactive and M1 ag inactive.
COc1ccc(OCC(=O)N2CCN(C(=O)c3cccc(F)c3)CC2)cc1 was read as Cav3 T inh inactive and PLAP act inactive.
`Cc1ccc(-n2ncc3c(NCC4CCCO4)ncnc32)c(C)c1` (stereo not drawn) gave Cav3 T inh inactive, M1 antag -3.6, M1 ag inactive, PLAP act inactive, M1 antag confirm inactive and mGluR4 antag inactive.
